# Inconclusive results are not listed. A call without a number means that no potency is given here. Active and inactive are the calls of the source. Calls follow the shape of the dose curve; as a rule, active = well fitted cell-killing curve with a large enough effect; inconclusive = small, poorly fitted or top-dose-only effect, or effect the other way; inactive = flat fitted curve, though single readings scatter.
# Test: MultiTox-Fluor Cytotoxicity Assay - LYMP1-001 - Dead Cells (AID 946)
# Settings: LYMP1-001 lymphoblastoid cells, dead-cell protease fluorescence; series mostly up to 92.2 µM
# Source text: NIH Chemical Genomics Center [NCGC]
# NIH Molecular Libraries Screening Centers Network [MLSCN]
# National Institutes of Environmental Health Sciences [NIEHS]
# National Toxicology Program [NTP]
# We have developed a 1536-well cell-based assay for quantitative high throughput screening (qHTS) against a number of cell lines to determine in vitro cytotoxicity of small molecules. This particular assay uses a human lymphoblastoid cell line (LYMP1-001) purchased from Coriell Institute for Medical Research.
# NCGC Assay Protocol Summary:
# The MultiTox-Fluor Cytotoxicity Assay (Promega) is a homogeneous method to simultaneously measure the relative number of live and dead cells in culture by detecting changes in cell membrane integrity. There are two fluorogenic peptide substrates in the assay reagent. Viable cells are determined when the cell-permeant substrate (GF-AFC) enters the cell and is cleaved by protease from live cells resulting in liberated fluorophore. This live-cell protease activity restricted to viable cells is proportional to cell number. The dead cells are determined by using fluorogenic cell-impermeant peptide substrate (bis-AAF-R110) which cleaved by dead cell proteases leaking from damaged cell membrane.
# Using the MultiTox-Fluor Cytotoxicity Assay, the relative number of dead cells was measured in the lymphoblastoid cell line with complete culture medium following compound treatment for 16 hours. The assay was performed in opaque black Kalypsys 1536-well plates. In the screen, tetraoctylammonium bromide was used as positive control. Library compounds were measured for their ability to cause acute toxicity in the cell line, as reflected by an increase in dead cell protease activity, in a concentration-dependent manner. Data were normalized to the controls for basal activity (DMSO only) and 100% stimulation (15 uM tetraoctylammonium bromide). AC50 values were determined from concentration-response data modeled with the standard Hill equation.
# qHTS protocol for MultiTox-Fluor Cytotoxicity assay
# [Step] [Parameter] [Value] [Description]
# 1. Reagent; 5 uL; 2500 lymphoblastoid cells/well
# 2. Time; 5 hr; 37 C incubation
# 4. Controls; 23 nL; Tetraoctylammonium bromide 6.4pM to 92 uM
# 5. Time; 16 hr; 37 C incubation
# 6. Reagent; 5 uL; MuliTox-Fluor Assay reagent
# 7. Time; 60 min; Room Temperature
# 8. Detection; dead-cell fluorescence (Ex/Em=485/520); EnVision plate reader
# Keywords: cytotoxicity, lymphoblastoid cell line, fluorescence, NTPHTS, NTPHTS_NCGC, NIEHS, EPA, DSSTox, MLSMR, MLSCN, NIH Roadmap, qHTS, NCGC
# Potency is read from the fitted curve at half-maximal effect.
row,SMILES,Potency
1,C=C(Cl)Cl,inactive
2,C=CC(=O)OCC,inactive
3,CCN(CC)c1ccccc1,inactive
4,ClC(Cl)=C(Cl)C(Cl)=C(Cl)Cl,inactive
5,CN=C=S,inactive
6,Clc1nc(Cl)nc(Cl)n1,inactive
7,CCNc1nc(Cl)nc(NC(C)C)n1,inactive
8,COc1ccc(C=O)cc1OC,inactive
9,OCC(Br)CBr (stereo not given),inactive
10,O=NN(CCO)CCO,inactive
11,Cc1ccc([N+](=O)[O-])cc1C,inactive
12,CC(Cl)Cl,inactive
13,O=[N+]([O-])c1cccc2ccccc12,inactive
14,CCCCCCCCCc1ccc(O)cc1,39.8 µM (active)
15,CCCC(=O)Cl,inactive
16,COC(=O)NC(=S)Nc1ccccc1NC(=S)NC(=O)OC,inactive
17,Clc1cc(Cl)c(-c2cc(Cl)c(Cl)cc2Cl)cc1Cl,inactive
18,COC1=CC(=O)O[C@@H](/C=C/c2ccc3c(c2)OCO3)C1,inactive
19,O=C=NC1CCCCC1,inactive
20,Nc1ccc(Br)cc1,inactive

row,SMILES,Potency
1,C[N+](C)(C)Cc1ccccc1,inactive
2,Cc1cccc(C#N)c1,inactive
3,c1ccc(OP(Oc2ccccc2)Oc2ccccc2)cc1,inactive
4,C=CCOC(=O)c1ccccc1N,inactive
5,CC(C)(OO)c1ccccc1,inactive
6,CCCCCCCC(=O)Cl,inactive
7,C=CC1CC=CCC1 (stereo not given),inactive
8,O=C(Cl)/C=C/C(=O)Cl,inactive
9,CCCCOCCOP(=O)(OCCOCCCC)OCCOCCCC,inactive
10,O=C1C(Cl)=C(Cl)C(=O)C(Cl)=C1Cl,12.6 µM (active)
11,CC(C)(C)OOC(C)(C)C,inactive
12,CCSC(=O)Cl,inactive
13,CCCOC(=O)c1ccccc1C(=O)OCCC,inactive
14,CC(O)CCl (stereo not given),inactive
15,Clc1ccc2ccccc2c1,inactive
16,C=CC(=C)C,inactive
17,c1ccc2c(c1)CCCC2,inactive
18,c1ccc(-c2ccccc2)cc1,inactive
19,CCCSC(=O)Cl,inactive
20,CCOP(=S)(OCC)SCSC(C)(C)C,inactive
